This passage reports inhibition results from PubChem BioAssay AID777 (Sanford-Burnham Center for Chemical Genomics, 2007).

Structures are written as SMILES. In all, about 96,000 compounds went through this assay and about 19,000 (20%) were called active. Only a sample is shown. A number with no mark means an inactive call.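 How the source made its calls: active means blocking of liver enzyme CYP2C9 beyond about 50% at 5 µM (limit read from the data); inactive means the rest.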

The target in the assay is Cytochrome P450 2C9 (Homo sapiens) (UniProt P11712). The assay is described as follows: blockers of cytochrome P450 2C9 activity – biochemical, luminescence, ADME assay, primary screen (AID 777). The following applies: CYP2C9 Supersomes, luciferin-H conversion, at 5 µM, active compounds read high.
Chain of Cytochrome P450 2C9 (Homo sapiens) (P11712 whole entry, looked up): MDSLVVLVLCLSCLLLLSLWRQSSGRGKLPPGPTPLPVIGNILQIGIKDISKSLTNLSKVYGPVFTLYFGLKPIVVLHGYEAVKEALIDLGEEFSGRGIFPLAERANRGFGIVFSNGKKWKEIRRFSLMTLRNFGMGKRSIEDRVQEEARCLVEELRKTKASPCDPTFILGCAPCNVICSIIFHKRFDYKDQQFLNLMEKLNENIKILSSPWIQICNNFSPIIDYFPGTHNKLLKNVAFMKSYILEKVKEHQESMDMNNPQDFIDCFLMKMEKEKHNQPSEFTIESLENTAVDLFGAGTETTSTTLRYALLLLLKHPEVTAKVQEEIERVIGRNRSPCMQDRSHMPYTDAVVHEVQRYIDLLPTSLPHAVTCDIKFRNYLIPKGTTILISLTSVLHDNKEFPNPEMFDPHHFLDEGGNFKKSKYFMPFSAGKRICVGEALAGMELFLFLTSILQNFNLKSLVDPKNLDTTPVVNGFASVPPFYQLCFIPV
In the case of `CCCc1cc(=O)[nH]c(SCC(=O)OCc2ccccc2)n1`, the inhibition was 38.5%.
Regarding `O=C(Nc1cc2ccccc2oc1=O)C1CCCCC1`, the inhibition was 3.6%.
For `COc1cc(NS(=O)(=O)c2ccc(NC(C)=O)cc2)cc(OC)c1` the value was 43.7%; for `CC(C(=O)N1CCOCC1)N1c2cccc3cccc(c23)S1(=O)=O` (centres undefined), -30.6%.
With `Cc1cccc(NC(=O)c2ccccc2NC(=O)C(C)(C)C)n1`, the inhibition was 11.7%.
For `Clc1ccc(COn2c(-c3ccc(Cl)cc3Cl)nc3ncccc32)cc1` the value was 97.1% (active); for `Cc1nnc(SCc2cc(=O)[nH]c(N3CCN(Cc4ccccc4)CC3)n2)s1`, 56.4% (active); for `Cc1ccc(S(=O)(=O)c2c(N)n(C)c3nc4ccccc4nc23)cc1`, 14.2%.
Next, `Cc1ccnc(N2CCC(C(=O)NC3CCCCCC3)CC2)n1`: -45.1%; `COc1ccccc1C(=O)Oc1ccc(N2C(=O)CCC2=O)cc1`: -113%.
Next, `COC(=O)CNS(=O)(=O)c1ccc(OC)cc1`: -0.5%.
For the compound `c1ccc(CCC2=NCCn3cccc32)cc1`, the inhibition was 4.5%.
Turning to `CCn1c(/C=C/c2ccc([N+](=O)[O-])o2)nc2ccccc2c1=O`, the inhibition is -18%.
Next, `COC(=O)c1ccc(NC(=O)c2ccco2)cc1`: 24%.
Next, `CCOC(=O)c1[nH]c(C)c(C(=O)OCC(=O)N2c3ccccc3CC2C)c1C` (centres undefined): 10.7%; `C=CCOc1c2ccc(C(=O)N(CC)c3ccc(OC)cc3)cc2nn1C`: 47.3%.
Regarding `CSc1ccc(/C=N\NC(=O)COc2ccc(Cl)cc2Br)cc1`, the inhibition was 36%.
`O=C(CSc1nnc(Cc2ccccc2)n1-c1ccccc1)N1CCOCC1`: the inhibition was 3.8%.
For `O=C(NCCc1ccccn1)c1ccc(COc2ccccc2)o1` the value was 13.4%; for `O=C(NCc1ccc2c(c1)OCO2)C1CCCN(S(=O)(=O)c2cccs2)C1` (centres undefined), 92.5% (active); for `CC1(C)Oc2ccc(C(=O)N3CCOCC3)cc2N(CC(=O)Nc2ccccc2)C1=O`, 45.6%.
Consider `O=C(CN1CCN(S(=O)(=O)/C=C/c2ccccc2)CC1)NC(=O)NCc1ccco1`, for which the inhibition was 40.2%.
Take `Cc1oc2nc(SCC(=O)Nc3ccc(S(N)(=O)=O)cc3)nc(NC(=O)c3ccccc3)c2c1C`: the inhibition is 15%.
For `COc1ccc(Br)cc1CN1CCN(C(=O)c2cccc(OC)c2OC)CC1` the value was 52.9% (active).
Regarding `CC(C)(C)c1cc(=O)n2c(nc3ccccc32)[nH]1`, the inhibition was 52% (active).
Next, `COc1ccc(OC)c(C(=O)CSc2nnc(-c3cccs3)o2)c1`: 54.4% (active); `CC(C)(C)c1ccc(C(=O)NNC(=O)Cc2ccccc2)cc1`: 6.1%.
Next, `COc1ccc(-n2c(C)cc(C(=O)CSc3nnc(-c4cccs4)o3)c2C)cc1`: 90.8% (active); `COc1ccc(CC(=O)Nc2nc3n(n2)C(c2ccccc2)CC(=O)N3)cc1OC` (centres undefined): -5.5%; `O=C(CCS(=O)(=O)Cc1ccccc1F)NCCCN1CCCCC1`: -0.3%.
For `Cn1c(=O)c2c(ncn2CC(COCc2ccccc2Cl)OCc2ccccc2Cl)n(C)c1=O` (centres undefined) the value was 21.3%; for `Cc1cc(C)c2c3c(sc2n1)C(c1ccccc1)C(C#N)=C(N)O3` (centres undefined), 11%.
In the case of `Cc1cc(=O)oc(C)c1C(=O)NCc1ccc(F)cc1`, the inhibition was 51.6% (active).
In the case of `Cc1cc(-c2ccccc2)n2nc(C)c(-c3ccccc3)c2n1`, the inhibition was -9.3%.
As for `O=C(Nc1ccccc1)OCc1cc(-c2ccc(Cl)cc2)on1`, the inhibition was 16.9%.
Take `Cc1nc2c(C(=O)NCc3ccc4c(c3)OCO4)c[nH]n2c(=O)c1Cc1ccccc1F`: the inhibition was 93.4% (active).
Regarding `CC(=O)Nc1ccc(N2C(=O)CCC2=O)cc1C`, the inhibition is 16.4%.
Turning to `O=C(CN1C(=O)NC2(CCCC2)C1=O)Nc1ccc(F)c(F)c1F`, the inhibition is -34.9%.
For `Cc1nc2ccccc2c(-c2ccccc2)c1C(=O)c1ccccc1` the value was 19.7%.
Regarding `O=C(CN1CCOCC1)Nc1ccc(NC(=O)CN2CCOCC2)c(Cl)c1`, the inhibition is -1.8%.
For the compound `COc1ccc(N(CC(=O)N/N=C/c2cccs2)S(=O)(=O)c2ccc(OC)c(OC)c2)cc1`, the inhibition was 44.2%.
As for `COc1ccc(C2C(C(=O)Nc3ccccc3OC)=C(C)Nc3nnnn32)c(OC)c1` (centres undefined), the inhibition was 31.8%.
Next, `O=C(CSc1nc(-c2ccco2)cc(C(F)(F)F)n1)NCc1cccs1`: 7.6%.
Turning to `Cc1nc(SCC(=O)Nc2cc(C)on2)c2c(C)c(C)sc2n1`, the inhibition is 14%.
For `Cc1ccc(N2CCN(C3=NC(=O)/C(=C\c4cccs4)S3)CC2)cc1` the value was -127%.
As for `Cc1ccc(S(=O)(=O)N(CC(=O)N/N=C/c2ccc(F)cc2)c2cccc3cccnc23)cc1`, the inhibition was 9.7%.
Turning to `O=C(CN1CCN(c2nc(-c3ccccc3)cs2)CC1)NCc1ccc2c(c1)OCO2`, the inhibition is 91.4% (active).
Turning to `Cc1ccc(N)cc1-n1c(C)ccc1C`, the inhibition is -1.6%.
For `Cc1ccc(-c2nc(CS(=O)CC(=O)NC3CCCC3)c(C)o2)cc1` (centres undefined) the value was 53% (active).
For `CCCc1ccc(OCc2ccc(C(=O)N/N=C/c3cccc([N+](=O)[O-])c3)o2)c(OC)c1` the value was -10.7%; for `CCCCN(CC)CCNC(=O)c1[nH]c(C)c(C(C)=O)c1C`, -14.6%.
`Cc1ccc(C)c(S(=O)(=O)n2cnc3ccccc32)c1`: the inhibition is -14.6%.
Take `O=C(Cc1ccc(-n2c(=O)c3sccc3n(Cc3ccc(F)cc3)c2=O)cc1)NCc1ccco1`: the inhibition was 69.5% (active).
For `COc1ccccc1-c1cc(C(=O)NCCCn2ccnc2)no1` the value was -25.8%; for `Cc1ccc(C(=O)N(CN2CCCC2=O)c2ccc(F)cc2)cc1`, -20%; for `CCCOc1ccc(N2CC(C(=O)Nc3ccccn3)CC2=O)cc1` (centres undefined), 8.9%.
For the compound `CCOC(=O)CSc1nccc(N(C)C)c1C#N`, the inhibition is -35%.
For the compound `Cc1cccc(NC(=O)c2cc(N3C(=O)CCC3=O)ccc2Cl)n1`, the inhibition is 20.2%.
In the case of `N#Cc1ccccc1-n1c(N)c(C(=O)N2CCCC2)sc1=S`, the inhibition was 69.3% (active).
For `Cc1cc(C)cc(NC(=O)C2CCN(c3nc(C)cc(C)n3)CC2)c1`, the inhibition was 15.4%.
`CCOC(=O)CNC(=O)c1nn(-c2cccc(OC)c2)c(=O)c2ccccc12`: the inhibition is 29.6%.
For the compound `COc1ccc(-c2nnc(SCC(=O)c3cccs3)o2)c(OC)c1`, the inhibition was 16.1%.
For `CC1=CC(C)(C)N(C(=O)CSc2nccn2C)c2cc(C)ccc21` the value was 61.4% (active).
For `Cc1ccc(CNC(=O)C2CCCN2C(=O)NCc2ccccc2)cc1` (centres undefined) the value was -10%; for `CCOCCCNC(=O)Cc1cc(=O)[nH]c(=O)[nH]1`, -6.2%.
Next, `CCN(Cc1cc2cc(C)ccc2[nH]c1=O)S(=O)(=O)c1ccccc1`: 5.9%; `CCOC(=O)C1=C(C)NC2=C(C(=O)CC(C)(C)C2)C1c1ccsc1` (centres undefined): 39.8%; `CCOC(=O)N1CCN(C(=O)c2cn(C)c3ccc(S(=O)(=O)N4CCCC4)cc3c2=O)CC1`: -6.2%.
As to `COc1ccc(OCCCON2C(=O)c3ccccc3C2=O)cc1`, the inhibition is 7.6%.
For `CC(C)NC(=O)C(=O)N/N=C/c1ccco1` the value was -20.6%; for `CCCC1C(c2ccccc2)C(C#N)(C#N)C2(C#N)CC1(N)NC2=O` (centres undefined), 4.8%; for `O=C(Cn1cncn1)N/N=C/c1c2ccccc2cc2ccccc12`, 63.7% (active).
Next, `O=C(CSc1nnc(-c2ccoc2)o1)N1CCOCC1`: -12.9%.
For `Cc1ccc(S(=O)(=O)N(C)CC(=O)NC2CCCC2)cc1` the value was -30.3%; for `COc1cccc2c(=O)n(CC(=O)N3CCCCCC3)ccc12`, -29.3%.
On to `Cc1cc(C)cc(N(C(C)C(=O)Nc2c(C)n(C)n(-c3ccccc3)c2=O)S(C)(=O)=O)c1` (centres undefined), for which the inhibition was 16.6%.
In the case of `COc1cccc(NC(=O)CN(C)S(=O)(=O)c2ccc(C)cc2)c1`, the inhibition is 19%.
Next, `CCOC(=O)N1CCN(C(=O)CSc2nnc(-c3c[nH]c4ccccc34)n2CCOC)CC1`: 14.7%; `Oc1ccc(-c2onc3ccc(Cl)cc23)cc1`: 90.2% (active); `S=c1[nH]nc(-c2ccco2)n1/N=C/c1ccc(Br)s1`: -24.6%.
With `Nc1nonc1-c1noc(-c2ccc(Br)o2)n1`, the inhibition is 2.6%.
Regarding `CC(C)c1nnc(NC(=O)C2CCCN2S(=O)(=O)c2ccc(Cl)cc2)s1` (centres undefined), the inhibition is 86.2% (active).
Next, `COC(=O)c1ccc(C2NC(=O)NC(C)=C2C(=O)N(C)C)cc1` (centres undefined): -16.8%.
Next, `CCOC(=O)C1(Cc2ccc(O)cc2)NC(c2ccccc2F)C2C(=O)N(C)C(=O)C21` (centres undefined): -15.1%.
As to `CCCCCOC(=O)NCCOC(=O)Nc1ccc(C(=O)OCC)cc1`, the inhibition was 48%.
As to `O=C(Nc1cccc(-c2nnc(-c3ccccc3)o2)c1)C1CCCO1` (centres undefined), the inhibition is 27.5%.
Turning to `Cc1ccc2nc(Nc3ccccc3O)nc(-c3ccccc3)c2c1`, the inhibition is 13.8%.
Take `CCCc1[nH]nc2c1C(c1ccc(OC)c(Cn3nc(C)c(Br)c3C)c1)C(C#N)=C(N)O2` (centres undefined): the inhibition is 11.8%.
In the case of `O=C(NCCCN1CCOCC1)c1cc2c(s1)CCC2`, the inhibition was -6.3%.
For `Cc1ccc2oc(=O)c3cnn(CC(=O)N4CCCCCC4)c3c2c1` the value was 4.4%; for `CC(=O)c1c(C)c[nH]c1C`, -23.3%; for `O=C(Nc1cccc(NC(=O)N2CCN(c3ccccc3)CC2)c1)N1CCN(c2ccccc2)CC1`, 54% (active).
Next, `Oc1ccccc1CNc1ncc(Br)cc1Br`: -39.9%.
For `C=CCNC(=O)CCCC(=O)NCC=C` the value was 8.2%; for `COc1ccc(CCNC(=O)CSc2nnc(CNC(=O)c3cccs3)o2)cc1OC`, 17.8%; for `CCOC(=O)CN1CC23C=CC(O2)C(C(=O)Nc2ccc(F)cc2)C3C1=O` (centres undefined), -21.8%.
With `S=c1[nH]nc(CSCc2ccc(Cl)cc2Cl)n1-c1ccccc1`, the inhibition was 76.5% (active).
For `CC1CN(C(=O)c2ccc3c(c2)OCO3)OC(c2ccccc2)O1` (centres undefined) the value was 35%; for `C/C(Cl)=C\Cn1c(Nc2cccc(C)c2)nc2c1c(=O)n(C)c(=O)n2C`, -7.8%.

By inhibition is commonly meant the change of the read-out against control, counted positive when it falls.
